Screening results deposited in PubChem BioAssay by National Center for Advancing Translational Sciences (NCATS).
Only some compounds are listed: those with a hit (about 1.8% of all), similar ones and a draw of the others.
HttQ103 aggreg: mutant huntingtin aggregation inhibition; AID 1688; Potency, µM (highest dose often 46.1 µM), without a hit: at the highest dose activity change, negative = inhibition, most hits filed as inhibitors; PC12 HttQ103-GFP aggregates, Acumen cytometry, 40 h; actives 1.1% (n = 220,000); note: % is set by controls: 0 for no effect and ±100 for the full control effect; nearly all actives have a fitted effect of over 60% in size
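Multiplexed with ATP-based cell death, this channel scores GFP aggregates in PC12 cells expressing inducible HTTex1-Q103-GFP. Induction used 100 nM tebufenozide; compounds were tested in concentration series.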
L3MBTL1 inh: inhibitors of human L3MBTL1; AID 485360; Q9Y468; Potency, µM (titrated, usually from 57.1 µM), inactives show at the highest dose activity, negative = inhibition, actives largely listed as inhibitors; actives 0.66% (n = 230,000); AlphaScreen L3MBTL1–H3K9me1 peptide binding; note: % is set by controls: 0 for no effect and ±100 for the full control effect; nearly all actives have a fitted effect of over 60% in size
Target sequence (Q9Y468 whole entry, looked up): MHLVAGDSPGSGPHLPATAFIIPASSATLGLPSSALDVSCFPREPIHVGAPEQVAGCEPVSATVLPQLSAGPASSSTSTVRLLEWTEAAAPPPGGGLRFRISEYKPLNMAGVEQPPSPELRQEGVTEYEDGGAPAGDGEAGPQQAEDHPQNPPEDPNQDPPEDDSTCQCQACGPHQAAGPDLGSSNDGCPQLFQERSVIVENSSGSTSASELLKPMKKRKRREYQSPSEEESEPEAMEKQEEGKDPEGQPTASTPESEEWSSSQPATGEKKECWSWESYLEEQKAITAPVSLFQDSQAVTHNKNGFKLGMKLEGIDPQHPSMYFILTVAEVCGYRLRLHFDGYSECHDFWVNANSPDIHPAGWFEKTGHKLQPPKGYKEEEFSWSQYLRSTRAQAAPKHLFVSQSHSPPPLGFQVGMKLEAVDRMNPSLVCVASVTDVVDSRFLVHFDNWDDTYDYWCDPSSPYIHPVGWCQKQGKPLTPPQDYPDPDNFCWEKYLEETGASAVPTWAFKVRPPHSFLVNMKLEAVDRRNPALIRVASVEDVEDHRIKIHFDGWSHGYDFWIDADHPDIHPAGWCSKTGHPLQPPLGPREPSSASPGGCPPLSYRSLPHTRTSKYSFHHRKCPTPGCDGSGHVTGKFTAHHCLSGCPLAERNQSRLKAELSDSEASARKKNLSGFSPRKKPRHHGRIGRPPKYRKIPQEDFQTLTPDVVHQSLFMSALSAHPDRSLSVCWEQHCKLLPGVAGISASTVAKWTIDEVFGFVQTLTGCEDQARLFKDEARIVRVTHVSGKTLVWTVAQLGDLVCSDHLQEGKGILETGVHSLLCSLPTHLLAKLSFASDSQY
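Read-out is AlphaScreen signal from streptavidin donor and nickel chelate acceptor beads (10 ug/mL final each) bridging L3MBTL1 (50 nM) and biotinylated K9-monomethylated H3(1-15) peptide (75 nM), after 30 min compound exposure at room temperature.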
HTT ATP protect: Huntington cell model cytoprotection by ATP luminescence | PC12 HTT-Q103 induced, cytoprotection, ATP luminescence, 40 h | Potency, µM (series often up to 56.4 µM), for the others: cytoprotection (ATP increase), usual class: activators | actives 0.14% (n = 230,000); note: % of control where 0% means no effect; nearly all actives have a fitted effect of over 45% in size
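Stable PC12 Q103-GFP cells in serum-supplemented, phenol red-free DMEM; induction by tebufenozide at 100 nM final; compound dose series; cell viability quantified luminescently from ATP.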
JMJD2E inh: blocks human JMJD2E demethylase activity | JMJD2E catalytic domain, FDH-coupled NADH fluorescence (FDH is formaldehyde dehydrogenase) | actives 1.6% (n = 230,000) | Potency, µM (titrated, usually from 57.1 µM), without a hit: at the top dose activity change, negative = inhibition, usual class: inhibitors | B2RXH2; active = well fitted inhibition curve with a large enough effect, not every such curve was filed as active; inconclusive = small, poorly fitted or top-dose-only effect, or another doubt; inactive = no such curve, though single readings can be large or run the other way;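 note: 0% = wells with enzyme and -100% = buffer wells without enzyme; nearly all actives have a fitted effect of over 50% in size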
Active calls of the source: *; ? = inconclusive; nt = not tested or not shown; [ ] = dose if it differs, or a comment. Unless noted, calls come from the whole dose curve; as a rule, active = well fitted curve in the direction sought with a large enough effect; inconclusive = small, poorly fitted or top-dose-only effect, or another doubt; inactive = no such curve, though single readings can be large; an effect the other way counts as inactive or inconclusive. Potency is the fitted concentration of half-maximal effect.

SMILES	HttQ103 aggreg	L3MBTL1 inh	HTT ATP protect	JMJD2E inh
CC(C)n1c(=O)[nH]c2ccccc21	-4%	10%	-10%	-3%
Cc1cccc(C)c1NC(=O)CN1CCCCCC1	11%	nt	?	nt
CC(C)C[C@@H](CC(=O)N[C@@H](CCC(=O)O)CC(=O)O)NC(=O)[C@@H]1CCCC[C@H]1NC(=O)C[C@H](CCCN)NC(=O)C[C@H](Cc1ccccc1)NC(=O)[C@@H]1CNCC[C@H]1N	nt	nt	-46%	1%
N#CC(C#N)=C1C=CC=CN1/C(=C\c1ccco1)C(=O)c1ccccc1	3.2µM*	?	?	14%
COc1ccc(N/N=C/c2c(C(=O)O)ccc3ccccc23)cc1	-34%[9.22 µM]	nt	-71%[10 µM]	25µM*
CC1CCC2C(=O)OC(CN3C(=O)c4ccccc4C3=O)CN2C1c1ccc(Br)cc1 (stereo not drawn)	nt	nt	-3%[10 µM]	nt
CCOC(=S)SCC(=O)Nc1nccs1	5.6µM*	14%	-13%[10 µM]	-9%
Cc1ccc(N)cc1S(=O)(=O)N(C)C	6%[9.22 µM]	-20%	1%[10 µM]	-1%
CC1=NN(c2nc(-c3ccc(Cl)cc3)cs2)C(=O)C1	?	40%	-53%	25µM*
CC1=C(C(=O)OC(C)C)C(c2ccc(N(C)C)cc2)C2=C(CC(C)(C)CC2=O)N1 (stereo not drawn)	4%	nt	-15%	14µM*
N#Cc1cccc(-c2cncnc2-n2ccnc2)c1	nt	nt	12%	-11%
O=S(=O)(Nc1cccnc1)c1ccc(C2CCCCC2)cc1	2.8µM*	nt	7%[10 µM]	1%
N[C@H](C(=O)O)c1cccc(O)c1	nt	nt	-44%	22µM*
CN(C)c1nc(=NCc2ccco2)ss1	0.89µM*	-4%	-92%[10 µM]	3%
O=C(NCc1ccc2c(c1)OCO2)O[C@@H]1C(=O)c2cc(Br)ccc2O[C@H]1c1ccc2c(c1)OCO2	nt	nt	-9%	-8%
OC[C@@H](O)[C@@H](O)CCc1ccccc1	nt	nt	-19%	-4%
O=CN1CCc2c([nH]c3ccccc23)C1c1cccc2cccnc12 (stereo not drawn)	nt	nt	-29%	-6%
Cc1cc2c(nc1C)CCCCN2C[C@H](C)O/N=C1/[C@H]2O[C@@H]2[C@@H](O)[C@H]2[C@H]1CCn1c(=O)n(-c3ccccc3)c(=O)n12	nt	nt	39%[10 µM]	nt
CCOC(=O)OCC1OC(c2ccc(C(C)=O)cc2)C=CC1OC(=O)OCC (stereo not drawn)	nt	nt	5%[10 µM]	nt
CCC(=O)N1CCN(c2ccc(NC(=O)c3ccc([N+](=O)[O-])o3)cc2)CC1	-5%[9.22 µM]	-16%	9%[10 µM]	-23%
CC(C)(C)OC(=O)NCCc1nnc(S(=O)(=O)Cc2ccc(Cl)cc2Cl)o1	20µM*	-3%	10%[0.074 µM]	-2%
Cc1ccccc1NC1=C/C(=N\S(=O)(=O)c2cccs2)c2ccccc2C1=O	1.4µM*	nt	-111%	13%
Cc1ccc(C(=O)C[n+]2cc(-c3ccc(C)cc3)n3c2CCCCC3)cc1	0.89µM*	28%	-76%	-25%
COc1ccc(N/N=C(\C#N)C(=N)SCc2ccccc2)cc1	7.9µM*	nt	?	3%
O=C(O)c1cc(C(=O)O)c(-c2ccccc2)c(C(=O)O)c1	7%	4%	-8%	-2%
SMILES	HttQ103 aggreg	L3MBTL1 inh	HTT ATP protect	JMJD2E inh
Cc1ccc(-c2c3c(nc4sc(C(N)=O)c(N)c24)CCC3)cc1	10µM*	4%	-2%	?
CC1Cc2ccccc2N1C(=O)CN(C)S(=O)(=O)c1cccc2cccnc12 (stereo not drawn)	0.032µM*	nt	-18%	-6%
Cc1nc(N2CCOCC2)c2nc(-c3ccccc3)n(CCN3CCCCC3)c2n1	nt	nt	-56%	?
Cc1cc(C)c2c(N)c3cccc(C)c3nc2n1	13µM*	-5%	nt	?
NS(=O)(=O)c1ccc(N=Nc2c(-c3ccccc3)[nH]n(-c3nc(-c4ccccc4)cs3)c2=O)cc1	5.6µM*	-16%	22%[10 µM]	-17%
COC(=O)CN=C1OC(=O)N2C(=O)C3=C4C(C[C@H]5C(=O)N(c6ccccc6)C(=O)[C@H]5[C@H]4[C@@]12Cc1ccccc1)[C@H]1C(=O)N(c2ccccc2)C(=O)[C@H]1[C@H]3C (stereo partly drawn)	nt	nt	-5%	1%
Cc1nc2ncnn2c(N2CCCC(C(=O)Nc3ccc4c(c3)CCC4)C2)c1C (stereo not drawn)	10µM*	29%	-2%[10 µM]	?
CCCCN(C)S(=O)(=O)c1ccc(C(=O)Nc2nnc(CSC)o2)cc1	8.9µM*	8%	-66%	?
O=C(Nc1ccc(NC(=O)C23CC4CC(CC(C4)C2)C3)cn1)c1ccco1	-4%	-2%	-19%	?
N#Cc1cc([N+](=O)[O-])cnc1N(CCO)CCO	13µM*	2%	14%[10 µM]	-5%
O=c1[nH]n2c(=O)c3c([nH]c2c1N=Nc1cccc(C(F)(F)F)c1)CCCC3	?	-2%	14%[10 µM]	-24%
Nc1[nH]n2c(=O)cc(-c3ccccc3)nc2c1N=Nc1ccccc1	3.2µM*	5%	-79%	3%
O=c1[nH]cnc2sc3c(c12)CCCC3	13µM*	nt	11%	-20%
CCCNC(=O)OC[C@H]1O[C@@H](CCO/N=C2/C[C@@H](O)[C@@H](O)[C@@H]3[C@@H]4C(=O)N(CC)C(=O)[C@H]4CC[C@@H]23)C=C[C@@H]1Oc1ccc(OC)cc1	nt	nt	-74%[10 µM]	nt
COC(=O)C1(C(=O)OC)CC2=CCC3C(=O)N(c4ccccc4)C(=O)C3C2Cc2ccccc2[C@@H]1C[N+](=O)[O-] (stereo partly drawn)	nt	nt	?	3%
CN(C)c1nc(-c2cccc(NS(C)(=O)=O)c2)nc2ccccc12	nt	nt	11%	nt
CCCOc1ccc(OCC(=O)c2[nH]c(C)c(C(C)=O)c2C)cc1	8.9µM*	nt	-6%	8%
NC(=O)C(c1ccccc1)(c1ccccc1)[C@@H]1CCN(CCc2ccc3c(c2)CCO3)C1	7%	nt	-15%	nt
OCC1O[C@H](O[C@H]2C(O)C(O)C(O)O[C@@H]2CO)C(O)C(O)C1O (stereo partly drawn)	-7%	nt	-12%	-13%
O=C(NC1CCCC1)c1cc2nc(-c3ccccc3)cc(-c3ccccc3)n2n1	3.5µM*	nt	-85%[10 µM]	?
O=C(O)/C=C\C(=O)Nc1ccc(N2CCN(c3ccc(Cl)cc3)CC2)cc1	-8%[9.22 µM]	?	-7%[10 µM]	-29%
COc1ccc2cc3c(N)nn(C(=O)Cc4c[nH]c5ccccc45)c3nc2c1	3.2µM*	nt	3%[10 µM]	2%
CCCCn1c(=O)[nH]c2ccccc21	2%	nt	-3%	5%
FC(F)(F)c1cnc(NNC(=S)Nc2ccc(Cl)cc2)c(Cl)c1	11µM*	-10%	7%[10 µM]	?
Cc1cc(N/N=C/c2c(O)ccc3ccccc23)nc(-c2ccccc2O)n1	10µM*	-5%	27%[10 µM]	14µM*
Oc1ccc(/C=N/Nc2ncnc3c2ncn3Cc2ccccc2)cc1O	18%	-15%	nt	10µM*
COc1ccc2cc3c(N)nn(C(=O)c4ccc(F)cc4)c3nc2c1	2.8µM*	nt	-10%[10 µM]	?
Oc1ccc2ccccc2c1/C=N/Nc1ccccc1	?	?	42%[10 µM]	7.9µM*
